Consider 86 compounds from PubChem BioAssay AID720504 (National Center for Advancing Translational Sciences (NCATS), 2013).

Hit rate of the full screen: of about 360,000 compounds, about 10,000 (2.8%) were called active. Inconclusive results (about 4%) are left out. The sample holds actives, similar compounds and a random draw of the others, so the mix is not that of the screen. Calls come from the whole dose curve; as a rule, active = well fitted inhibition curve with a large enough effect; inconclusive = small, poorly fitted or top-dose-only effect; inactive = flat fitted curve, though single readings scatter.
% is set by controls: 0 for no effect and ±100 for the full control effect; potency is the fitted concentration of half-maximal effect.

The assay deals with Serine/threonine-protein kinase PLK1 (Homo sapiens) (UniProt P53350). Description: qHTS for Inhibitors of PLK1-PDB (polo-like kinase 1 - polo-box domain): Primary Screen. For max response, negative = inhibition: series mostly up to about 57 µM. Note: nearly all actives have a fitted effect of over 65% in size. Conditions: Plk1 PBD binding of FITC phosphopeptide, fluorescence polarization.
Serine/threonine-protein kinase PLK1 (Homo sapiens), sequence (P53350 whole entry, looked up, the tested form may be a part): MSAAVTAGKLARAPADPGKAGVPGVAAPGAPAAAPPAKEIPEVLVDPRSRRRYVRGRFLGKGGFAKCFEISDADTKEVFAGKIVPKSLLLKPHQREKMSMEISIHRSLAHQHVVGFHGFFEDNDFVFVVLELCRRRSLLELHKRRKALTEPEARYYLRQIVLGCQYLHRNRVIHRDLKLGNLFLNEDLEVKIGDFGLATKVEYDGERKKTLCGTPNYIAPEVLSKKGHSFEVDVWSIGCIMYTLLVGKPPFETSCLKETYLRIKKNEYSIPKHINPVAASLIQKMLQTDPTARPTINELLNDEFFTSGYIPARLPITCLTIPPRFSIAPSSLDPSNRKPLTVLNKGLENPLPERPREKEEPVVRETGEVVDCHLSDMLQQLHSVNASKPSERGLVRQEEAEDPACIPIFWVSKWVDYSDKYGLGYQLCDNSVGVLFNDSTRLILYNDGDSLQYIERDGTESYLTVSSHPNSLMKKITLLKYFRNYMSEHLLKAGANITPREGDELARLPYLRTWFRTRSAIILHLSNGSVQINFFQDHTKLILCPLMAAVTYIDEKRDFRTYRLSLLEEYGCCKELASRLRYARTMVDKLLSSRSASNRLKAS
For `COc1ccc(N2CCN(C(=O)c3cccs3)CC2)cc1`, the max response, negative = inhibition is 0.204% (inactive).

`Cc1cc([N+](=O)[O-])c(N2CCC[C@@H]2C(=O)O)c([N+](=O)[O-])c1`: the max response, negative = inhibition was -4.11% (inactive).

Turning to `CCCNC(=O)C1(C)CCN(C(=O)c2ccc(F)cc2Cl)C1` (stereo unspecified), the max response, negative = inhibition was -7.53% (inactive).

As to `CN(C)C1CN(Cc2cn(Cc3ccccc3)nn2)S(=O)(=O)C1` (stereo unspecified), the max response, negative = inhibition is -9.56% (inactive).

In the case of `O=C(NCc1ccccc1)c1ccc(S(=O)(=O)Nc2cccc(C(F)(F)F)c2)cc1`, the max response, negative = inhibition was -14.9% (inactive).

On to `O=C1NC[C@H](Cc2ccc(O)cc2)N(C[C@@H]2CCCN2C[C@H](Cc2ccccc2)N2C[C@H](Cc3ccccc3)N(CC3CCCCC3)C(=O)C2=O)C1=O`, for which the max response, negative = inhibition is -9.78% (inactive).

Regarding `COc1ccc(S(=O)(=O)N(C)C[C@H]2OCc3cnnn3CCCC(=O)N([C@H](C)CO)C[C@H]2C)cc1`, the max response, negative = inhibition is -13.3% (inactive).

Turning to `Cc1c(CCC(=O)N[C@@H](CC(C)C)C(=O)O)c(=O)oc2c(C)c3oc4c(c3cc12)CCCC4`, the Potency is 29.9 µM (active).

On to `CCCCOCCCNC(=O)C[C@@H]1C[C@@]2(C(=O)OCC)CCCC=C2N(CCC2=CCCCC2)C1=O`, for which the max response, negative = inhibition is 4% (inactive).

Consider `CCCCCc1c(-c2ccc(OC)c(OC)c2)ncn1CCc1ccccc1OC`, for which the max response, negative = inhibition is -4.35% (inactive).

In the case of `CSc1ccccc1C(=O)NCc1ccccc1`, the max response, negative = inhibition was -11.2% (inactive).

Consider `CC(C)CN1C(=O)CN(S(C)(=O)=O)CC1(C)C(=O)NCc1ccccc1` (stereo unspecified), for which the max response, negative = inhibition is 4.65% (inactive).

As to `O=C(Nc1nc(-c2ccco2)c(-c2ccco2)s1)c1ccco1`, the max response, negative = inhibition is -24.5% (inactive).

Turning to `CC(C)C1C(=O)N(Cc2cn(CCC3OCCO3)nn2)CCS(=O)(=O)N1Cc1ccc(-c2ccccc2C(F)(F)F)cc1` (stereo unspecified), the max response, negative = inhibition is 0.333% (inactive).

As for `Cc1ccc(NC(=O)Cn2c(C)csc2=O)cc1`, the max response, negative = inhibition was -1.66% (inactive).

For `S=c1[nH]nc(-c2cccs2)n1/N=C/c1cccs1`, the Potency is 37.7 µM (active).

In the case of `CCOC(=O)c1cc(-c2sc(NC(=O)c3ccccc3)nc2C)n(Cc2ccccc2)n1`, the max response, negative = inhibition is 7.73% (inactive).

As for `CNC(=O)Nc1cc(C(C)(C)C)no1`, the Potency was 10.6 µM (active).

In the case of `COc1ccc(CNC(=O)COC(=O)c2c(C)nn(-c3ccccc3)c2C)cc1OC`, the max response, negative = inhibition was -2.1% (inactive).

`CC(=O)Nc1cccc(-c2ccnc3c2CC(C)(C(=O)NCc2ccco2)O3)c1` (stereo unspecified): the max response, negative = inhibition is -8.18% (inactive).

Turning to `Cc1nc(C(F)(F)F)ccc1C(=O)N1CCC1(C)C(=O)NS(=O)(=O)c1ccccc1` (stereo unspecified), the max response, negative = inhibition was -4.71% (inactive).

`CC(C)(C)c1ccc(S(=O)(=O)NC(=O)C2(C)CCN2C(=O)CC2CC2)cc1` (stereo unspecified): the max response, negative = inhibition is -12% (inactive).

For `Cc1nc2ccccc2c(=O)n1CCCn1ccnc1`, the Potency was 21.2 µM (active).

For the compound `Cc1cccc(NC(=O)c2nc(S(=O)(=O)Cc3ccccc3)ncc2Cl)c1`, the Potency is 8.44 µM (active).

On to `CC(CNC(=O)Cn1cnc2c(OCc3ccccc3)ncnc21)c1ccccc1` (stereo unspecified), for which the max response, negative = inhibition is -8.63% (inactive).

In the case of `COc1ccc(S(=O)(=O)N2CCCCCC2)cc1C(=O)N(C)Cc1cccc(OC)c1OC`, the max response, negative = inhibition was -7.8% (inactive).

As for `C[C@H](CO)N1C[C@H](C)[C@H](CN(C)C(=O)Nc2ccc3c(c2)OCO3)Oc2ncc(Br)cc2C1=O`, the max response, negative = inhibition was -14.4% (inactive).

In the case of `COc1ccc(CCNC(=O)COC(=O)c2cc(=O)c3ccccc3o2)cc1`, the max response, negative = inhibition is -2.93% (inactive).

Take `CN(C)C(CNC(=O)c1cccc(S(=O)(=O)N2CCc3ccccc3C2)c1)c1ccccc1` (stereo unspecified): the max response, negative = inhibition was -5.08% (inactive).

Consider `O=c1cc(CO)oc(C(Nc2cccc(C(F)(F)F)c2)c2ccccn2)c1O` (stereo unspecified), for which the Potency was 26.7 µM (active).

As to `CCOC(=O)NNC(=O)c1ccc(Cl)cc1`, the max response, negative = inhibition is -5.54% (inactive).

As for `NC(c1ccccc1)c1csc(NC(=O)Nc2cccc(C(F)(F)F)c2)n1` (stereo unspecified), the max response, negative = inhibition is -4.96% (inactive).

Take `OC(c1ccc(Cl)c(F)c1)c1ncc(-c2ccccc2Cl)[nH]1` (stereo unspecified): the max response, negative = inhibition was 3.86% (inactive).

On to `O=C(c1ccc(F)cc1)n1c(=S)nc2ccccn21`, for which the Potency is 26.7 µM (active).

For the compound `CCOc1ccc2c(c1)c(=O)c(S(=O)(=O)c1ccc(C)cc1)cn2CC`, the Potency was 26.7 µM (active).

As to `Cc1cc(C(=O)N2CCCC2(C)C(=O)O)c(C)o1` (stereo unspecified), the max response, negative = inhibition is -5.24% (inactive).

Consider `CCOC(=O)c1cnc(SCC(=O)Nc2cccc(OC)c2)nc1N`, for which the max response, negative = inhibition was -5.18% (inactive).

In the case of `Fc1ccc(Nc2nnns2)cc1`, the Potency was 13.4 µM (active).

As for `O=C1CCC(C(=O)OCC(=O)Nc2ccc(OC(F)F)cc2)=NN1`, the max response, negative = inhibition is -4.05% (inactive).

`Nc1ncnc2c1ncn2[C@@H]1O[C@H](C(=O)NS(=O)(=O)c2c(Cl)nc3sccn23)[C@@H](O)[C@H]1O`: the max response, negative = inhibition is -12.2% (inactive).

As to `NC(=O)C1(N2CCCCC2)CCN(C(=S)Nc2ccc(Cl)cc2)CC1`, the max response, negative = inhibition was 1.24% (inactive).

With `COCCn1c(SCC(=O)Nc2ccc(F)cc2F)nc2c(c1=O)SCC2`, the max response, negative = inhibition was 10.8% (inactive).

Take `COc1cccc(C(NC(C)=O)c2nc(-c3cnc4ccccc4c3)cs2)c1` (stereo unspecified): the max response, negative = inhibition was -4.39% (inactive).

Regarding `CCN1CCN(C2CCCCC2NS(=O)(=O)c2ccc(Cl)cc2)CC1` (stereo unspecified), the Potency was 26.7 µM (active).

Turning to `COC(=O)CCC(=O)N1CCCC(CO)(Cc2ccccc2)C1` (stereo unspecified), the Potency was 21.2 µM (active).

Take `CC1(C(=O)NCC2CCOCC2)Cc2c(-c3cccc(C(N)=O)c3)ccnc2O1` (stereo unspecified): the max response, negative = inhibition is -6.03% (inactive).

With `Cc1snc(SCc2c(F)cccc2Cl)c1C#N`, the max response, negative = inhibition was -3.96% (inactive).

Regarding `CCc1nc2ccc(C(=O)N3CCC(O)(Cc4ccccc4)CC3)cn2c1N(C)C(=O)Cc1ccccc1`, the max response, negative = inhibition was -2.01% (inactive).

Regarding `COc1cc(OC)c(C(=O)NCc2ccc3c(c2)OCO3)cc1OC`, the max response, negative = inhibition is -15% (inactive).

Turning to `CC(C)Cn1cc(-c2cncc3nccn23)cn1`, the max response, negative = inhibition was -13.4% (inactive).

For `O=C(Nc1cc(Br)ccc1F)c1nc[nH]c1C(=O)NCc1ccccc1`, the max response, negative = inhibition is -13.2% (inactive).

Take `C[C@H]1CN([C@@H](C)CO)C(=O)CCCn2nncc2CO[C@@H]1CN(C)S(=O)(=O)c1cccc(C#N)c1`: the max response, negative = inhibition is -7.11% (inactive).

Regarding `COCCNC(=O)c1cc2c(Br)ccc(Br)c2nc1N`, the max response, negative = inhibition was -4.02% (inactive).

With `COc1ccccc1CNC(=O)c1cc(-c2cc(F)ccc2OC)n[nH]1`, the max response, negative = inhibition is -1.03% (inactive).

For the compound `Cc1ccc(S(=O)(=O)N(CCc2ccccc2)c2ccc3c(c2)C2CC3CCN2C(=O)OCc2ccccc2)cc1` (stereo unspecified), the max response, negative = inhibition is -9.82% (inactive).

On to `CSc1nccc(NC(=O)c2ccc(C(C)(C)C)cc2)n1`, for which the max response, negative = inhibition was -8.27% (inactive).

Regarding `O=S1(=O)CC(N2CCN(CCO)CC2)CN1C1CCCC1` (stereo unspecified), the max response, negative = inhibition was 3.7% (inactive).

As to `CN(C)CCCOc1ccc(-c2ccc3nccn3c2)cn1`, the max response, negative = inhibition was -0.941% (inactive).

As for `COC(=O)[C@]12CCCCC=C1N(Cc1ccc(Cl)cc1Cl)C(=O)[C@H](CC(=O)NCc1cccc3ccccc13)C2`, the max response, negative = inhibition was -11% (inactive).

Regarding `CC(C)C[C@H]1CN([C@@H](Cc2ccccc2)CN2CCC[C@@H]2CN2C(=O)C(=O)NC[C@@H]2Cc2ccc(O)cc2)C(=O)C(=O)N1CCc1ccccc1`, the max response, negative = inhibition was 0.344% (inactive).

For `Cc1nnc(Sc2nc3c(c(=O)[nH]c(=O)n3C)n2Cc2ccccc2)s1`, the max response, negative = inhibition was 0.479% (inactive).

Consider `CCN1C(=O)N[C@@H](c2ccccc2)C(C(=O)OC)=C1C`, for which the max response, negative = inhibition was -12.3% (inactive).

Turning to `Oc1c(Cl)cc(Cl)c(Cl)c1Cc1c(O)c(Cl)cc(Cl)c1Cl`, the Potency is 21.2 µM (active).

For the compound `CC(=O)Nc1ccc2nc(NC(=O)CS(=O)(=O)c3ccc(F)cc3)sc2c1`, the max response, negative = inhibition was -4.56% (inactive).

Consider `Cc1cccc(CS(=O)(=O)c2ncc(Cl)c(C(=O)Nc3ccc(F)cc3)n2)c1`, for which the Potency is 16.8 µM (active).

Regarding `COCCn1c(SCC(=O)Nc2nc(C)cs2)nnc1C(C)C`, the max response, negative = inhibition is -12.4% (inactive).

Regarding `COCCCNC(=O)Cn1c(=O)n(Cc2ccccc2Cl)c(=O)c2cc(OC)c(OC)cc21`, the Potency is 29.9 µM (active).

Take `CCOC(=O)CNC(=O)c1nn(-c2cccc(OC)c2)c(=O)c2ccccc12`: the max response, negative = inhibition is -5.49% (inactive).

For the compound `CCCCNC(=O)c1nc(C2CCN(S(=O)(=O)c3ccc(F)c(F)c3)CC2)oc1-c1cccc(C(F)(F)F)c1`, the max response, negative = inhibition was -2.64% (inactive).

Regarding `COc1c(C)cc(C(O)c2ncc(-c3cccc(C(F)(F)F)c3)[nH]2)cc1C` (stereo unspecified), the max response, negative = inhibition was -6.75% (inactive).

For the compound `COc1ccc(NC(=O)N(C)C[C@H]2Oc3ccc(NC(=O)C4CC4)cc3C(=O)N([C@H](C)CO)C[C@@H]2C)cc1`, the max response, negative = inhibition was -15.8% (inactive).

`CC(C)(C(=O)N1CCC1(C)C(=O)NS(=O)(=O)c1ccc(Br)cc1)c1ccccc1` (stereo unspecified): the max response, negative = inhibition was -7.26% (inactive).

As to `COc1ccc(Cc2n[nH]c(=S)n2NC(=O)Nc2ccc(C)cc2)cc1`, the max response, negative = inhibition was -9.65% (inactive).

`COc1cccc(-c2cnc(C(O)c3ccccc3OC)[nH]2)c1` (stereo unspecified): the max response, negative = inhibition was -12.1% (inactive).

In the case of `CCn1cc(C(=O)N2CCN(C3CCCCC3)CC2)c2cc(OC)c(OC)cc2c1=O`, the Potency was 10.6 µM (active).

For `CC1(C(=O)NS(=O)(=O)c2ccccc2)CCN1C(=O)c1ccccc1` (stereo unspecified), the max response, negative = inhibition is -4.3% (inactive).

With `CCCOc1ccc(C2C(C(=O)c3ccc(C)o3)=C(O)C(=O)N2CCCn2ccnc2)cc1` (stereo unspecified), the Potency was 23.8 µM (active).

For `COc1ccc(CCNC(=O)Cn2c(=O)n(CC3CCCO3)c(=O)c3ccccc32)cc1OC` (stereo unspecified), the max response, negative = inhibition was -13.3% (inactive).

`Cc1cc2cc3n(c2nn1)N=C(Cl)CC3`: the max response, negative = inhibition is -3.02% (inactive).

Turning to `O=C(c1ccc(S(=O)(=O)c2ccccc2)cc1)N1CCCCCC1`, the max response, negative = inhibition was -6.16% (inactive).

In the case of `CCc1c(-c2ccc(F)cc2)ncn1Cc1cccc(-c2ccccc2)c1`, the max response, negative = inhibition was -16% (inactive).

On to `CCC(=O)N1Cc2cc(C(=O)NCc3cccc(F)c3)nc(-c3cccc(C4=CCCC4)c3)c2[C@H]1CCO`, for which the max response, negative = inhibition is -10.3% (inactive).

With `O=C(c1cccc(F)c1)N1CCN(c2ccc([N+](=O)[O-])c(N3CCCCC3)c2)CC1`, the max response, negative = inhibition is -8.34% (inactive).

As for `COc1ccc(C(=O)CSc2nccc(=O)[nH]2)cc1`, the max response, negative = inhibition was -2.62% (inactive).

`CCOc1ccc(C2C(C#N)=C(N)N(N(C)C)C3=C2C(=O)CCC3)cc1` (stereo unspecified): the max response, negative = inhibition was -4.98% (inactive).

In the case of `Cc1cc(N2C(=O)C(=O)/C(=C(/O)c3ccccc3)C2c2cccc(Br)c2)no1` (stereo unspecified), the max response, negative = inhibition was -15% (inactive).
